Screens deposited in PubChem by National Center for Advancing Translational Sciences (NCATS).
Rows were chosen to be rich in hits. Some 7.3% of all compounds tested hit in one or more screens of this group.
HCV inhibitor = HCV inhibition. Huh7.5.1 HCVcc-Cre infection, luciferase reporter, 44 h. 3.4% of 340,000 active. Potency, µM (top dose mostly 41.8 µM), without a hit: top-dose activity change, negative = inhibition, most hits filed as inhibitors; active means well fitted inhibition curve with a large enough effect; inconclusive means small, poorly fitted or top-dose-only effect, or another doubt; inactive means no such curve, though single readings can be large or run the other way; further: potency means the concentration at half of the fitted maximal effect
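1,000 cells/well; 4 h culture; + compound; + HCVcc-Cre (~0.5 moi); 44 h; luciferase substrate, RT 15 min; read 15 sec.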
VACV Venus inh = inhibitors of vaccinia virus (Venus reporter) | 0.46% of 330,000 active | AID 720580 | Potency, µM (doses to about 36.5 µM), for the others: at the highest dose activity change, negative = inhibition, usual class: inhibitors | Vaccinia virus Venus reporter expression, fluorescence; calls by dose curve; tested in A549 cells; further: potency means the concentration at half of the fitted maximal effect; nearly all actives have a fitted effect of over 30% in size
FMDV antiviral = blocks foot and mouth disease virus; 1.2% of 410,000 active; Potency, µM (top dose mostly 57.9 µM), without a hit: at the highest dose activity change, negative = inhibition, most hits filed as inhibitors; FMDV antiviral cell-based qHTS; calls by dose curve; tested in HEK293T cells; further: read-out not given here; potency means the concentration at half of the fitted maximal effect; nearly all actives have a fitted effect of over 45% in size
HCMV inh = human cytomegalovirus inhibition | HFF cells, HCMV-luciferase reporter, 72 h; active compounds read low | activity change, negative = inhibition, % at 57.5 µM | 4.5% of 410,000 active | AID 1259415; in the data active means activity change below about -60%; inconclusive means no clear call, values can overlap the other calls; inactive means above about -39%
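Two-dose cell screen: HFF monolayers treated with compounds and infected with luciferase-expressing HCMV at 1 PFU/cell, 72 h at 37C, then lysed for luciferase measurement.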
Vaccinia mCherry = vaccinia inhibition (mCherry reporter). Vaccinia virus mCherry reporter infection, fluorescence. 0.63% of 310,000 active. Potency, µM (titrated, usually from 36.5 µM), without a hit: at the highest dose activity change, negative = inhibition, actives largely listed as inhibitors. AID 720579; calls by dose curve; tested in A549 cells; further: potency means the concentration at half of the fitted maximal effect; nearly all actives have a fitted effect of over 35% in size
* hit, by the source's call; i = inactive; ? = inconclusive; . = not tested or not shown; [ ] = another dose, or the depositor's remark. On the % scale 0 is the no-effect control and ±100 the full control effect.

SMILES	HCV inhibitor	VACV Venus inh	FMDV antiviral	HCMV inh	Vaccinia mCherry
Cc1cccc(NCc2ccc(O)c3ncccc23)c1C	?	-14.1%	-18.0%	-95.8*	-26.3%
COc1ccccc1-n1ccnc1SCC(=O)NC1CCCC1	?	-0.3%	-6.7%	63.0	-9.3%
COc1nc(N2CCCCCC2)nc(N2CCCCCC2)n1	10µM*	.	?	?	.
CC1CCN(c2ccc3c(c2)S(=O)(=O)c2ccccc2C3=O)CC1	?	-6.6%	-9.0%	62.8	i
COc1ccc2[nH]cc(CCN=C(NC(=O)c3cccc(Cl)c3)Nc3nc(C)cc(C)n3)c2c1	.	-12.6%	?	-17.7	-28.2%
Cc1ccc(-c2ccnc(-n3ncc(C(=O)N(C)CC4CCCN(C)C4)c3C)n2)o1 (configuration not stated)	.	-9.3%	0.3%	.	-6.0%
CN(CC(=O)Nc1cccc(F)c1)C(=O)c1ccc(COc2ccccc2)o1	-20.7%	2.5%	-4.1%	-16.1	-16.2%
CCN1CCN(C(=O)c2ccc3c(=O)n(Cc4ccccc4OC)c(=S)[nH]c3c2)CC1	11.2µM*	.	-24.2%	-24.6	.
COc1ccccc1NC(=O)Cn1nc(-c2ccncc2)nc1SCC(=O)NC1CCCC1	?	-8.5%	-15.4%	-75.6*	i
Cc1cc2c(=O)n(Cc3ccco3)c(SCC(=O)c3ccc(Cl)s3)nc2s1	?	.	?	-64.6*	.
O=C(CCCN1C(=O)/C(=C/c2cccs2)SC1=S)Nc1cc([N+](=O)[O-])ccc1O	18.1%	.	-11.3%	-73.5*	.
O=C(CCCN1C(=O)/C(=C\c2cccs2)SC1=S)Nc1ccccc1O	.	-29.0%	2.5%	-93.5*	-14.9%
CCNC(=S)NS(=O)(=O)c1ccc(CC)cc1	27.7%	.	20.7%	-94.6*	.
O=C(CN1C(=O)NC2(CCCCC2)C1=O)N1CCN(S(=O)(=O)c2ccc(F)c(F)c2F)CC1	12.5%	?	-17.2%	-22.1	?
Cc1cn2c(=O)cc(COC(=O)c3cccc(NC(=O)COc4ccccc4C)c3)nc2s1	.	-11.1%	-16.2%	?	-13.5%
CCCSc1nnc(NC(=O)Nc2ccc(C)cc2)s1	-3.8%	-9.0%	1.6%	?	i
CCCCCCNC(=O)O[C@H]1Cn2c(=O)ccc(=O)n2[C@@H]2CN(S(=O)(=O)c3ccc(C)cc3)C[C@]12O	.	10µM*	17.8µM*	-89.0*	?
CN(C)C(=O)c1ccc(-c2nc(NCc3cccnc3)c3ccccc3n2)cc1	.	-18.9%	72.3%	.	-19.3%
Cc1cc(C)c(C2=NOC3C4CCC(C4)C23)c(C)c1 (configuration not stated)	9.1%	-9.4%	-21.4%	-63.5*	-25.7%
Cc1ccccc1OCC(=O)Nc1cccc(C(=O)OCc2cc(=O)n3c(C)csc3n2)c1	.	-19.6%	-22.6%	-89.3*	-13.5%
COc1ccc2oc(C(=O)Nc3nnc(C)s3)c(C)c2c1	-7.1%	0.0%	?	28.2	-17.6%
Cc1ccc(OC(=O)CN2C(=O)c3ccccc3C2=O)cc1C	5.4%	-13.1%	-11.7%	-61.0*	i
COc1ccc(/C=N/NC(=O)c2ccccc2O)cc1Cn1cc([N+](=O)[O-])cn1	1.2%	0.0%	-11.5%	-11.4	i
CCCc1nn2c(=O)cc(COC(=O)c3cccc(NC(=O)COc4ccc(F)cc4)c3)nc2s1	.	-15.2%	-11.9%	-3.8	-17.9%
Cc1cc(Cl)ccc1NC(=O)c1cccc(NC(=O)N2CCSc3ncccc32)c1	.	-6.9%	?	?	-9.7%
SMILES	HCV inhibitor	VACV Venus inh	FMDV antiviral	HCMV inh	Vaccinia mCherry
O=[N+]([O-])c1cccc2c(N3CCCC3)ccnc12	3.55µM*	7.08µM*	?	-106.1*	?
CCCCn1c(N)c(N(CCOC)C(=O)CCCc2nc3ccccc3c(=O)[nH]2)c(=O)[nH]c1=O	30.8%	-7.3%	-15.7%	19.2	-9.0%
Nc1nccc(/C=C/c2c(F)cccc2Cl)n1	-6.5%	-18.8%	0.0%	-67.6*	-11.7%
CN(C)c1ccc(C=c2c3ccccc3n3c2cc(-c2ccc(Cl)cc2)[n+]3C)cc1	?	49.8%	?	-99.2*	6.8%
CN(C)c1ccc(C=c2c3ccccc3n3c2c2c([n+]3C)CCCC2)cc1	?	6.31µM*	6.31µM*	-99.5*	3.16µM*
Cc1ccc(S(=O)(=O)N2CCOCC2)cc1NC(=O)CSCc1c(C)noc1C	-1.8%	.	-14.3%	-5.2	.
COc1cc(/C=N/NC(=O)c2ccccc2Cl)ccc1Oc1ccc([N+](=O)[O-])cn1	11.2µM*	.	-21.6%	?	.
Cc1ccc(S(=O)(=O)N2Cc3cnnn3-c3ccccc3C2C#N)cc1 (configuration not stated)	-20.3%[8.37 µM]	4.3%	1.4%	-8.1	-9.7%
Cc1cccnc1NCc1ccc(O)c2ncccc12	10µM*	?	-28.4%	?	14.1µM*
CCCCCCNC(=O)O[C@H]1Cn2c(=O)n(CCCCCC)c(=O)n2[C@@H]2CN(S(=O)(=O)c3ccc(C)cc3)C[C@]12O	.	15.8µM*	?	-102.6*	?
COc1cccc(Cn2c(=O)c(-c3cccc(F)c3)nc3cncnc32)c1	.	.	-21.2%	.	.
O=[N+]([O-])c1cccc(SSc2cccc([N+](=O)[O-])c2)c1	?	26.6%	-9.9%	-31.7	?
Cc1cc(C)nc(N(C#N)CN2C(=O)c3ccccc3S2(=O)=O)n1	4.7%	-27.4%	39.8µM*	41.4	.
COC(=O)COc1ccc2oc(=O)cc(-c3cc4ccccc4o3)c2c1	-4.1%	.	-6.0%	40.8	.
COc1ccccc1Cn1c(=S)[nH]c2cc(C(=O)NCC3CCCO3)ccc2c1=O (configuration not stated)	?	-8.6%	25.1µM*	-37.4	i
CC1CC(C)CN(C(=O)COC(=O)COc2ccccc2C#N)C1 (configuration not stated)	-2.3%	.	-2.1%	-2.8	.
O=C1[C@H](Cc2ccccc2)NCC=CC[C@H](c2ccco2)N1Cc1ccccc1	?	-24.8%	0.0%	-31.0	i
CC1(c2ccc(Cl)cc2Cl)NC(=O)N(CC(=O)Nc2ccc3[nH]c(=O)[nH]c3c2)C1=O (configuration not stated)	16.4%	-6.1%	-22.5%	1.9	-3.8%
COc1ccc(-c2nc3cnc(Nc4ccccn4)cc3n2C)cc1OC	.	.	.	-9.6	.
COc1ccc(Nc2nc(OC)nc(N3CCOCC3)n2)cc1	-0.1%	.	-0.5%	-38.2	.
Cc1oc2c(O)c(O)ccc2c(=O)c1-c1cnn(-c2ccccc2)c1	-19.5%	.	-30.7%	9.8	.
CCOC(=O)C1(COCc2ccccc2)CCCCC1=O (configuration not stated)	.	-15.0%	-9.2%	-12.2	i
CC1(C(=O)Nc2ccc3c(c2)OCO3)CCN1C(=O)CCc1ccc(Cl)cc1Cl (configuration not stated)	.	-1.6%	9.9%	-12.6	i
COc1ccc(C=C2CS(=O)(=O)CC(=Cc3ccc(OC)cc3)C2=O)cc1	.	?	12.6µM*	-99.2*	?
